Molecules are shown by their SMILES. The campaign covered roughly 4,900 compounds. About 2,000 (41%) were called active.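 How the source made its calls: active means thallium signal drop beyond 5 SD of the untreated control mean, on both duplicate plates; inactive means the rest.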 The set was probably picked from earlier hits. The list is a sample of the results.

A short description of this assay: nonspecific activity without KCNK9 expression – cell-based, second counter screen, non-induced KCNK9-HEK293, counter-screen for KCNK9 inhibitor project, confirmation (AID 492997).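 On inhibition: plate controls were buffer only IC0 wells for no effect and SID17386958 at its maximal inhibitory level for full effect.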 The following applies: non-induced KCNK9-HEK293, FluxOR thallium flux, at 10 µM; hits give high values. (In general: The purpose of a counterscreen is to sort out artefacts and off-target activity.)
One may read the inhibition as the change of the read-out against control, counted positive when it falls. With `CCOc1ccccc1NC(=O)C1CCCN(S(=O)(=O)c2ccccc2)C1` (centres undefined), the inhibition entry is “inactive”.
The value for `COc1ccc(-c2nc(CCNC(=O)c3ccc(Br)o3)cs2)cc1` was “inactive”; that for `COc1cc(C(CCN2CCN(c3ccccc3)CC2)c2c(OC)cc(OC)c3ccc(=O)oc23)cc(OC)c1OC` (centres undefined) was “inactive”.
The result for `COc1ccc([N+](=O)[O-])cc1-c1nc2ccccc2nc1-c1ccccc1` reads 37% (active).
The result for `COc1ccc(C(=O)C2CCCN(C(=O)c3cc(C)on3)C2)cc1F` (centres undefined) reads “inactive”; that for `COc1cc(Cl)c(C)cc1NC(=O)CSc1nnc(-c2ccco2)n1CC(C)C`, 25.5% (active).
Regarding `COC(=O)C1=C(Nc2ccc(C)cc2)C=C(C)C(C(=O)OC)C1c1ccc(F)cc1` (centres undefined), the inhibition was 37.5% (active).
The result for `Clc1ccc(Cl)c(Oc2ccc(Oc3nc(Cl)ccc3Cl)cc2)n1` reads “inactive”; that for `COc1ccc(-c2noc(CSc3ccc(C)cc3)n2)cc1`, “inactive”.
For `CCc1cccc(C)c1N(C(=O)Cn1c(CO)nc2ccccc21)C(C)COC` (centres undefined), the inhibition was 33% (active).
The value for `CCN(C(=O)COc1ccc(C(=O)c2ccccc2)cc1)c1ccccc1` was 29% (active).
`CCOC(=O)C1(CCOc2ccccc2)CCN(Cc2cc(OC)c(O)cc2Cl)CC1`: the inhibition result is “inactive”.
The result for `CC(C)C(=O)Nc1cccc(NC(=S)NC(=O)C(c2ccccc2)c2ccccc2)c1` reads 24% (active); that for `COC(=O)c1sc(-c2ccc(C(C)(C)C)cc2)cc1NC(=O)/C=C/C(=O)O`, “inactive”.
`COc1ccc(OC)c(C(=O)c2coc3ccc(OC)cc23)c1`: the inhibition is 27% (active).
For `CCOc1ccc(C2c3[nH]c4ccccc4c3CCN2Cc2cccn2-c2ncccn2)cc1` (centres undefined), the inhibition was 25.5% (active).
The value for `COc1cccc(-c2nn(C)c3sc(C(=O)N4CCN(c5ccccc5)CC4)cc23)c1` was “inactive”; that for `O=C(Nc1ccccc1[N+](=O)[O-])C1C(c2ccccc2)=C1c1ccccc1` was 26% (active); that for `CCC(c1nnnn1Cc1ccco1)N(CCc1ccccc1)Cc1cc2cccc(C)c2[nH]c1=O` (centres undefined) was 33.5% (active).
The result for `CC(Oc1ccc2ccccc2c1)C(=O)NNC(=S)NC(=O)c1ccco1` (centres undefined) reads “inactive”; that for `O=C(OCC(=O)N(CCc1ccccc1)Cc1ccccc1)c1ccccc1[N+](=O)[O-]`, “inactive”.
The result for `CC1CCN(C(=O)c2ccc(CSc3ccc(Cl)cc3)cc2)CC1` reads 36% (active); that for `COc1cccc(COC(=O)C2CCN(S(=O)(=O)c3ccc(Cl)cc3)CC2)c1OC`, “inactive”; that for `Cc1nc(N2CCN(c3ccccn3)CC2)c2c(C)c(C(=O)Nc3ccc(F)c(Cl)c3)sc2n1`, 24.5% (active).
For `CCCCOC(=O)CCCc1ccc([N+](=O)[O-])cc1[N+](=O)[O-]`, the inhibition entry is “inactive”.
The value for `c1ccc(C(c2ccccc2)N2CCN(Cc3nnnn3C3CCCCC3)CC2)cc1` was 29% (active); that for `CC(C)(C)SCCSC1=CC(=O)CC(c2ccccc2)C1` (centres undefined) was “inactive”.
The result for `COc1cccc2cc(C(C)N(CCCN3CCOCC3)C(=O)Nc3ccc(Cl)cc3)oc12` (centres undefined) reads 28.5% (active).
The value for `Oc1ccc(/C=N/Nc2nc(-c3ccccc3F)nc3ccccc23)c(O)c1` was 32% (active); that for `CCOC(=O)C(C)Sc1nc2ccccc2c(=O)n1CC1CCCCC1` (centres undefined) was 31.5% (active); that for `COc1ccc(-c2oc(/N=C/N3CCCC3)c(C#N)c2-c2ccc(OC)cc2)cc1` was “inactive”.
On to `CCOC(=O)Cc1cc(=O)[nH]c(=O)[nH]1`, for which the inhibition entry is “inactive”.
For the compound `O=C(COC(=O)c1ccccc1)Nc1ccccc1Sc1ccccc1`, the inhibition was 34.5% (active).
The result for `CSc1cccc(NC(=S)N(C(C)C)C(C)c2ccccn2)c1` (centres undefined) reads 24.5% (active).
The result for `O=C1CC(c2ccccc2)=NN1c1ccc([N+](=O)[O-])cc1` reads “inactive”; that for `Cc1ccc(C)c(NC(=S)NNC(=S)Nc2ccc(C(C)C)cc2)c1`, “inactive”.
The value for `Cc1cc(Cl)ccc1C(=O)C1CCCN(C(=O)CCN2CCCO2)C1` (centres undefined) was “inactive”; that for `O=C(NC1Cc2ccccc2C1)c1cc(COc2cccc(C(F)(F)F)c2)on1` was 28% (active); that for `COc1ccc(CCNc2ncnc3c2nnn3Cc2ccccc2)cc1` was “inactive”.
`CCCN1C(=O)C(Cc2nc3ccccc3c(=O)n2-c2ccccc2)c2cc(C)ccc21` (centres undefined): the inhibition was 37.5% (active).
The value for `Cc1cccc(N2CCN(C(=O)c3cccc(S(=O)(=O)N4CCc5ccccc5C4)c3)CC2C)c1` (centres undefined) was “inactive”.
Turning to `Cc1cccc(N(C)C(=O)CN2C(=O)COc3ccc(S(=O)(=O)N4CCCCCC4)cc32)c1`, the inhibition entry is “inactive”.
As to `COc1cc(C2CC(=O)N3CN(Cc4ccccc4)CSC3=C2C#N)ccc1OCc1ccccc1` (centres undefined), the inhibition result was “inactive”.
The value for `Cc1nn(CC(=O)Nc2nc3ccccc3s2)c(C)c1[N+](=O)[O-]` was 33.5% (active); that for `Cc1cccc(NC(=O)N(Cc2cc3cc(C)cc(C)c3[nH]c2=O)CC2COCCO2)c1` (centres undefined) was “inactive”.
On to `O=C1c2ccccc2C2=Nc3ccccc3SC(c3ccccc3F)C12` (centres undefined), for which the inhibition is 45.5% (active).
The value for `O=C1CC(NNc2ccccc2)C(=O)N1c1cccc(Cl)c1` (centres undefined) was “inactive”; that for `CCCCCn1c(=O)c(C(=O)OCC)c(Cl)c2ccccc21` was 40.5% (active); that for `CC1=CC(C)(C)N(C(=O)CSc2nnc(-c3ccccc3)o2)c2ccc(C)cc21` was “inactive”.
For `O=S(=O)(Nc1cccc(Oc2ccc(Cl)cc2)n1)c1ccc(F)cc1`, the inhibition entry was “inactive”.
The value for `O=C(Nc1ccc(Br)c2cccnc12)c1ccc(Cn2cc([N+](=O)[O-])cn2)o1` was 31% (active).
Regarding `COC(=O)Cn1cnc2scc(-c3ccc(C)c(C)c3)c2c1=O`, the inhibition entry was “inactive”.
As for `CCOc1ccc(C(C)C)cc1S(=O)(=O)n1nc(C)cc1C`, the inhibition was 39.5% (active).
For `O=C(Cn1cc(C(=O)c2cccs2)c2ccccc21)NCc1cccs1`, the inhibition is 29.5% (active).
The result for `Cc1[nH][nH]c(=O)c1C(c1ccc(-c2ccc(Cl)cc2)o1)c1c(C)[nH][nH]c1=O` reads “inactive”; that for `Cc1cc(OC(C)C(=O)Nc2ccc(S(=O)(=O)Nc3onc(C)c3C)cc2)cc(C)c1Cl` (centres undefined), “inactive”; that for `COc1cccc(NC(=S)N(CCc2c(C)[nH]c3ccccc23)Cc2ccco2)c1`, 30% (active).
The value for `COc1cccc(-c2cnc(OC(C)(C)C)nc2OC(C)(C)C)c1` was “inactive”; that for `CN(C)S(=O)(=O)N1CCC(Oc2cccc(C(=O)NCCCC3CCCC3)c2)CC1` was “inactive”.
Turning to `Cc1cc(Oc2ccc(Cl)cc2)nc(SCC(=O)c2ccccc2)n1`, the inhibition is 28% (active).
The result for `COc1ccccc1N1CCN(c2ncnc3sc(C)c(-c4ccccc4)c23)CC1` reads “inactive”; that for `Cn1nc(-c2ccccc2)c(CSc2cccc(Cl)c2)c1Cl`, 38% (active).
The result for `CC(C)CC(COCc1ccc(Cl)cc1)N1CCN(C(=O)c2ccc(C(F)(F)F)cc2)CCC1=O` (centres undefined) reads 29.5% (active).
The result for `Cc1ccc(C2=Nc3c(ccc4ccccc34)C(c3ccncc3)=NN2)cc1` reads “inactive”.

For the origin of these results see PubChem BioAssay AID492997 (Johns Hopkins Ion Channel Center, 2010).
